Screening data: PubChem, several laboratories
An excerpt weighted towards active compounds, which were near 1.5% of everything screened.
LANA DNA inh – blocks KSHV LANA C-terminal domain binding to DNA | inhibition, % at 9 µM | actives 0.078% (n = 340,000) | MBP-C-LANA/FAM-LBS DNA binding, fluorescence polarization;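 active = highest replicate inhibition at or above 60% at 9 µM, even if other replicates fall short; inactive = all replicates below 60% inhibition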
LANA-H2B inh – blocks KSHV LANA binding to histone H2A/H2B. inhibition, % (no concentration beside the values). actives 0.6% (n = 320,000). Q9QR71. cell-free LANA-H2A/H2B peptide, fluorescence polarization. AID 2629; in the data active = inhibition mostly above about 10%, no sharp cut-off; inactive = mostly below about 6.7%
EBV gp42 inh – blocks Epstein-Barr virus glycoprotein 42 binding | Q1HVG2 | inhibition, % (tested at 21.74 µM) | Fluorescence polarization binding assay, mP read-out | actives 0.42% (n = 220,000); in the data active = inhibition above about 50%
Target sequence (Q1HVG2 whole entry, looked up): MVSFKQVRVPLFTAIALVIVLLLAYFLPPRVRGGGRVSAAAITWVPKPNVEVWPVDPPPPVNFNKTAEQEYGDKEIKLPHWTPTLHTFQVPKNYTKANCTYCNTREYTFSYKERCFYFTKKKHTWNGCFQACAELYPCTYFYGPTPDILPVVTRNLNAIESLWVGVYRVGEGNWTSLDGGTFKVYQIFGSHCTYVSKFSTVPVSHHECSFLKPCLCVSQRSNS
GLD-1 RNA inh – GLD-1-TGE RNA interaction inhibition (C. elegans) | purified GLD-1 + fluorescein TGE RNA, fluorescence polarization | inhibition, % at 5.96 µM | AID 2280 | actives 0.44% (n = 320,000);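 active = percent inhibition above a per-plate cutoff, the plate mean of test compounds plus 3 SD, cut at about 30% in these data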
eLon inh – E. coli protease La inhibition. AID 602123. purified E. coli Lon protease, fluorescence polarization. actives 0.42% (n = 360,000). P0A9M0. inhibition, % at 7.94 µM; in the data active = inhibition above about 13%, passing the limit was not always enough
Keap1-Nrf2 PPI – disrupts human Keap1 binding to Nrf2 peptide | Q14145 | Keap1 Kelch-Nrf2 peptide fluorescence polarization, 1536-well | inhibition, % at 9.4 µM | actives 0.15% (n = 340,000) | AID 504523; in the data active = inhibition above about 12%;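 note: human Keap1 Kelch domain with fluorescein labeled Nrf2 9mer peptide probe; higher means more block of Keap1 binding to Nrf2 peptide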
Numbers stand for hits; 0 = inactive; - = not tested or not shown; ! = not confirmed by another sample.

SMILES | LANA DNA inh | LANA-H2B inh | EBV gp42 inh | GLD-1 RNA inh | eLon inh | Keap1-Nrf2 PPI
O=C1/C(=C/c2ccco2)SC(=S)N1c1cccnc1 | 72 | - | 0 | - | 0 | 0
CC1=NN(C(=O)c2ccc(Cl)cc2)C(O)(c2ccccc2)C1 (stereo unspecified) | 0 | 9.9 | - | 0 | 0 | 0
CC(C)C(=O)Nc1nnc(CCN2CCOCC2)s1 | 0 | 18 | 0 | 0 | 0 | 0
Cc1cn([C@H]2C[C@H](N=[N+]=[N-])[C@@H](CO)O2)c(=O)[nH]c1=O | 0 | 15! | 0 | 0 | 0 | 0
Cc1c(NC(=O)c2ccc(S(=O)(=O)N3CCOCC3)cc2)cccc1[N+](=O)[O-] | 0 | 0 | - | 0 | 0 | 0
COCCCn1c(=O)cc(C)[nH]c1=S | 0 | 15 | 0 | 0 | 0 | 0
CC(C)Cc1nnc(NC(=O)CCNC(=O)c2ccco2)s1 | 0 | 0 | - | 0 | 0 | 0
Cc1ccc(-n2c(C)cc(-c3csc(N)n3)c2C)cc1 | 0 | 0 | 0 | 0 | 0 | 0
Cc1ccc(S(=O)(=O)Oc2ccccc2/C=N/N=C(N)N)cc1 | 0 | 38 | 0 | 0 | 0 | 0
O=S(=O)(NC1CCCCC1Sc1ncccn1)c1ccc(Cl)cc1 (stereo unspecified) | 0 | 0 | 0 | 0 | 0 | 0
COc1cc(C(F)(F)F)nc2ccc(C#CCOC(=O)Nc3ccccc3)cc12 | 0 | 0 | 0 | 0 | 0 | 0
CCOC(=O)Nc1ccc(C)cc1NC(=O)OCC | 0 | 0 | 0 | 0 | 0 | 0
CNC(=O)Nc1nnc(C(C)(C)C)s1 | 0 | 0 | 0 | 0 | 0 | 0
O=C(CC1C(=O)NCCN1Cc1cccc(Oc2ccccc2)c1)NCCc1ccncc1 (stereo unspecified) | 0 | 0 | 0 | 0 | 0 | 0
COc1ccc(C(=O)N2CCCC(c3cc(C(=O)Nc4ccccc4)no3)C2)cc1 (stereo unspecified) | - | - | - | - | 0 | -
O=S(=O)(O)c1cc(O)c2cc(Nc3ccccc3)ccc2c1 | 93 | - | - | - | 0 | 0
COc1ccc(C(=O)/C=C/Nc2ccc(S(=O)(=O)Nc3cc(OC)nc(OC)n3)cc2)c(OC)c1 | 0 | 17 | - | 0 | 0 | 0
CCOC(=O)C1C(=O)C=C(C)C(C(=O)OCC)C1c1cccc([N+](=O)[O-])c1 (stereo unspecified) | 0 | 27.4 | - | 0 | 0 | 0
Cc1cc(/C=C(\C#N)C(=O)O)c(C)n1CC1CCCO1 (stereo unspecified) | 0 | 0 | 0 | 0 | 0 | 0
Cc1ccc(Cl)cc1-c1cc(C(=O)N2CCc3ccccc3C2)[nH]n1 | - | - | - | - | 0 | -
OC1c2c(F)cccc2N=C2CCCCN21 (stereo unspecified) | - | - | - | - | 0 | -
COc1ccc(C2=CC(c3cc(OC)c(OC)c(OC)c3)NC(=S)N2)cc1 (stereo unspecified) | 0 | 20 | 0 | 0 | 0 | 0
C=CCN1C(=O)/C(=C/c2ccc(OCC(=O)O)cc2)S/C1=N/c1nccs1 | 0 | 0 | 0 | 0 | 0 | 0
CC(=O)N1CC=C2C(C#N)=C(N)C(C#N)(C#N)C(C)C2C1 (stereo unspecified) | 0 | 0 | 0 | 0 | 0 | 0
CCCNC(=O)c1cc(C2CCCN(C(=O)c3ccc4ccccc4c3)C2)on1 (stereo unspecified) | - | - | - | - | 0 | -
SMILES | LANA DNA inh | LANA-H2B inh | EBV gp42 inh | GLD-1 RNA inh | eLon inh | Keap1-Nrf2 PPI
CC(=O)Nc1ccc(S(=O)(=O)NCC(=O)OCC(=O)N2CCc3ccccc32)cc1 | 0 | 11.4 | 0 | 0 | 0 | 0
C#CCNC(=O)C[C@@H]1C[C@@]2(C(=O)OCC)CCCC=C2N(Cc2ccc(Cl)cc2Cl)C1=O | - | - | - | - | 0 | -
O=C(CN1CCCC1)Nc1ccc(S(=O)(=O)N2CCCCC2)cc1 | 0 | 35 | - | 0 | 0 | 0
CCOc1ccc(C(=S)N2CCCC2)cc1OCC | 0 | 0 | - | 0 | 0 | 0
CC(C)Nc1nc(Cl)nc(N(C#N)CN2C(=O)c3ccccc3S2(=O)=O)n1 | 0 | 0 | 52 | 0 | 0 | 0
CCc1ccc[n+](-c2[nH]c(=O)sc2/C=N/N=C(\N)[O-])c1 | 0 | 0 | 0 | 0 | 0 | 0
CC1(C)CC(=O)C2=C(C1)N(c1cccc(O)c1)C1=C(C2)C(=O)CC(C)(C)C1 | 0 | 0 | 0 | 40 | 0 | 0
CC(C)CNc1ncnc2c1ncn2[C@H]1CN(Cc2ccc(C(=O)O)cc2)C[C@@H](CO)O1 | - | - | - | - | 0 | -
CCc1ccccc1NC(=O)C1CCCN1S(=O)(=O)c1ccc2c(c1)n(C)c(=O)c(=O)n2C (stereo unspecified) | 0 | 0 | - | 0 | 0 | 0
Cc1cc(C(=O)OCC(=O)NCc2ccco2)c(C)n1-c1ccc(F)cc1 | 0 | 45 | 0 | 0 | 0 | 0
